Test results taken from PubChem BioAssay (NCATS).
Inconclusive results are not listed. A call without a number means that no potency is given here. Active and inactive are the calls of the source. Calls come from the whole dose curve; as a rule, active = well fitted cell-killing curve with a large enough effect; inconclusive = small, poorly fitted or top-dose-only effect, or effect the other way; inactive = no such curve, though single readings can be large or run the other way.

Tests used:
[1] = Quantitative High-Throughput drug screen in 47 multiple myeloma cell lines against the NCATS MIPE library collection: U266_ATCC cell viability assay (AID 1919864); note: nearly all actives have a fitted effect of over 35% in size
In short: (§1)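 500 cells/well; MIPE 4.0 drugs pin-transferred; 48 h, 37C, 5% CO2. CellTiter-Glo, 5 min RT, luminescence. Controls: DMSO 100%, media 0%.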

[2] = Quantitative High-Throughput drug screen in 47 multiple myeloma cell lines against the NCATS MIPE library collection: VP6_DJ cell viability assay (AID 1919867); note: nearly all actives have a fitted effect of over 40% in size
In short: as §1

[3] = Quantitative High-Throughput drug screen in 47 multiple myeloma cell lines against the NCATS MIPE library collection: PCM6_Riken cell viability assay (AID 1919870); note: nearly all actives have a fitted effect of over 30% in size
In short: as §1

[4] = Quantitative High-Throughput drug screen in 47 multiple myeloma cell lines against the NCATS MIPE library collection: RPMI8226_ATCC cell viability assay (AID 1919871); note: nearly all actives have a fitted effect of over 30% in size
In short: as §1

[5] = Quantitative High-Throughput drug screen in 47 multiple myeloma cell lines against the NCATS MIPE library collection: OPM2_DSMZ cell viability assay (AID 1919872); note: nearly all actives have a fitted effect of over 30% in size
In short: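 Viability readout: CellTiter-Glo luminescence following 5 min room-temperature incubation with reagent. Prior exposure: 48 h, 37C, humidified 5% CO2, 500 cells per well.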

[6] = Quantitative High-Throughput drug screen in 47 multiple myeloma cell lines against the NCATS MIPE library collection: KMS28BM_JCRB cell viability assay (AID 1919874); note: nearly all actives have a fitted effect of over 35% in size
In short: as §1

[7] = Quantitative High-Throughput drug screen in 47 multiple myeloma cell lines against the NCATS MIPE library collection: XG6_PLB cell viability assay (AID 1919865); note: nearly all actives have a fitted effect of over 40% in size
In short: as §1

[8] = Quantitative High-Throughput drug screen in 47 multiple myeloma cell lines against the NCATS MIPE library collection: XG1_PLB cell viability assay (AID 1919866); note: nearly all actives have a fitted effect of over 35% in size
In short: as §1

[9] = Quantitative High-Throughput drug screen in 47 multiple myeloma cell lines against the NCATS MIPE library collection: KMS11_JCRBsus cell viability assay (AID 1919873); note: nearly all actives have a fitted effect of over 50% in size
In short: as §1

[10] = Quantitative High-Throughput drug screen in 47 multiple myeloma cell lines against the NCATS MIPE library collection: UTMC2_PLB cell viability assay (AID 1919868); note: nearly all actives have a fitted effect of over 55% in size
In short: as §1

[11] = Quantitative High-Throughput drug screen in 47 multiple myeloma cell lines against the NCATS MIPE library collection: PE2_PLB cell viability assay (AID 1919869); note: nearly all actives have a fitted effect of over 35% in size
In short: as §1
Potency is the fitted concentration of half-maximal effect.

SMILES	Potency [1]	Potency [2]	Potency [3]	Potency [4]	Potency [5]	Potency [6]	Potency [7]	Potency [8]	Potency [9]	Potency [10]	Potency [11]
NCCCCNCCCN	7.43 µM (active)	26.4 µM (active)	16.6 µM (active)	23.5 µM (active)	20.9 µM (active)	inactive	–	–	–	–	–
CCc1nc(N)nc(N)c1-c1ccc(Cl)cc1	–	3.32 µM (active)	–	–	–	inactive	inactive	3.72 µM (active)	16.6 µM (active)	–	–
CCOC(=O)c1c(C)n(C)c2ccc(O)cc12	–	–	–	inactive	inactive	–	inactive	6.62 µM (active)	inactive	–	–
C[Se]CCC(N)C(=O)O (configuration not stated)	inactive	–	–	inactive	inactive	–	–	–	inactive	inactive	inactive
Cc1ccc(Nc2nccc(N(C)c3ccc4c(C)n(C)nc4c3)n2)cc1S(N)(=O)=O	–	16.6 µM (active)	–	14.8 µM (active)	–	inactive	11.8 µM (active)	9.35 µM (active)	–	–	16.6 µM (active)
CCOc1cc(CC(=O)N[C@@H](CC(C)C)c2ccccc2N2CCCCC2)ccc1C(=O)O	–	inactive	–	inactive	inactive	inactive	inactive	inactive	inactive	–	–
COC(=O)C1=C(C)NC(C)=C(C(=O)OCCCN2CCC(c3ccccc3)(c3ccccc3)CC2)C1c1cccc([N+](=O)[O-])c1 (configuration not stated)	–	inactive	inactive	–	inactive	inactive	inactive	inactive	inactive	inactive	–
O=C1c2c(O)cc(O)cc2OC(c2ccc(O)c(O)c2)C1O (configuration not stated)	inactive	inactive	inactive	inactive	–	–	–	–	inactive	–	–
COc1ccccc1N1CCN(CCN(C(=O)C2CCCCC2)c2ccccn2)CC1	–	5.9 µM (active)	–	inactive	inactive	inactive	1.48 µM (active)	7.43 µM (active)	inactive	inactive	–
NS(=O)(=O)c1cc(C(=O)O)c(NCc2ccco2)cc1Cl	–	–	inactive	inactive	inactive	–	inactive	inactive	–	–	–
CN1CCC(=C2c3ccccc3CCc3sccc32)CC1	–	–	–	16.6 µM (active)	inactive	10.5 µM (active)	inactive	18.7 µM (active)	–	–	inactive
C[C@H](Cn1cnc2c(N)ncnc21)OCP(=O)(O)O	–	inactive	–	–	inactive	inactive	inactive	inactive	inactive	inactive	inactive
O=C(NCCO[N+](=O)[O-])c1cccnc1	–	inactive	–	–	inactive	inactive	inactive	inactive	–	–	inactive
Cc1cc(C2CCCCC2)n(O)c(=O)c1	–	8.33 µM (active)	8.33 µM (active)	–	–	–	8.33 µM (active)	8.33 µM (active)	5.26 µM (active)	–	–
O=C(O)c1cc(=O)c2c(OCC(O)COc3cccc4oc(C(=O)O)cc(=O)c34)cccc2o1	–	5.26 µM (active)	–	–	inactive	inactive	inactive	inactive	inactive	–	–
CC(S)C(=O)NCC(=O)O (configuration not stated)	–	–	–	inactive	inactive	inactive	inactive	inactive	inactive	–	inactive
CCCCCCCCCCCCCCCCCCCCCCO	–	inactive	inactive	inactive	inactive	inactive	inactive	inactive	–	–	inactive
COc1ccc(C2(C#N)CCC(C(=O)O)CC2)cc1OC1CCCC1 (configuration not stated)	inactive	16.6 µM (active)	16.6 µM (active)	inactive	inactive	inactive	–	–	inactive	–	–
CS(=O)(=O)OCCCCOS(C)(=O)=O	–	–	–	–	inactive	inactive	inactive	inactive	inactive	–	inactive
O=C1c2ccccc2-c2n[nH]c3cccc1c23	inactive	–	–	–	inactive	–	–	–	inactive	–	–
C[C@@H](N)C1CCC(C(=O)Nc2ccncc2)CC1 (some centres not stated)	–	–	–	inactive	inactive	inactive	5.9 µM (active)	9.35 µM (active)	inactive	6.62 µM (active)	16.6 µM (active)
O=c1c(O)c(-c2cc(O)c(O)c(O)c2)oc2cc(O)cc(O)c12	–	–	inactive	–	26.4 µM (active)	–	inactive	inactive	–	inactive	–
CN(C)c1ccc(O)c2c1C[C@H]1C[C@H]3[C@H](N(C)C)C(=O)C(C(N)=O)=C(O)[C@@]3(O)C(=O)C1=C2O	5.9 µM (active)	–	18.7 µM (active)	–	20.9 µM (active)	–	–	–	–	–	–
CC1=C(C)C(=O)C(C(CCCCCC(=O)O)c2ccccc2)=C(C)C1=O (configuration not stated)	–	3.72 µM (active)	2.09 µM (active)	–	–	–	inactive	inactive	–	–	–
CC(C)(S)[C@@H](N)C(=O)O	–	inactive	inactive	inactive	inactive	–	inactive	inactive	inactive	–	inactive
Cc1ccc(NC(=O)c2ccc(CN3CCN(C)CC3)cc2)cc1Nc1nccc(-c2cccnc2)n1	–	23.5 µM (active)	18.7 µM (active)	inactive	inactive	inactive	33.2 µM (active)	–	–	–	–
CC[C@]1(O)C[C@H]2CN(CCc3c([nH]c4ccccc34)[C@@](C(=O)OC)(c3cc4c(cc3OC)N(C=O)[C@H]3[C@@](O)(C(=O)OC)[C@H](OC(C)=O)[C@]5(CC)C=CCN6CC[C@]43[C@@H]65)C2)C1	–	–	–	0.0093 µM (active)	0.003 µM (active)	–	inactive	–	–	0.0093 µM (active)	–
CC1(C)C(=O)N(CCN2CCC(C(=O)c3ccc(F)cc3)CC2)c2ccccc21	–	4.18 µM (active)	–	–	inactive	18.7 µM (active)	4.69 µM (active)	–	–	–	23.5 µM (active)
CC1=C(C(=O)O)N2C(=O)[C@@H](NC(=O)[C@H](N)C3=CCC=CC3)[C@H]2SC1	–	–	–	inactive	inactive	inactive	–	inactive	inactive	–	inactive
